Reference: PubChem BioAssay
For part of these data: Measured potencies and affinities stand elsewhere. Active and inactive are the calls of the source.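 Rule for the calls, unless noted: active = dose curve with midpoint inside tested range, moderate steepness, plateau gap beyond fit error, low compound glow and bead-link interference; inactive = the rest.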

What was measured:
[1] = biological target: Cell division control protein 42 homolog (Homo sapiens) (UniProt P60953); test: inhibition of fluorescent GTP binding to constitutively active Cdc42 – biochemical, multiplex bead flow cytometry, Bodipy-FL-GTP, dose response (AID 1333;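 active = fitted half-maximal concentration within the tested dose range, moderate curve steepness, a statistically real signal drop, and little compound fluorescence or tag-binding interference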)
[2] = biological target: Cell division control protein 42 homolog (Homo sapiens) (UniProt P60953); test: inhibition of fluorescent GTP binding to wildtype Cdc42 – biochemical, multiplex bead flow cytometry, Bodipy-FL-GTP, dose response (AID 1334;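 active = fitted half-maximal concentration within the tested range, moderate curve steepness, significant signal drop, and little compound fluorescence or bead-linkage interference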); conditions: bead-based flow cytometry, Bodipy-FL-GTP binding to GST-Cdc42; at 100 µM (top of the series) unless noted
[3] = biological target: GTPase HRas (Homo sapiens) (UniProt P01112); test: Ras wt fluorescent GTP loading blockade – biochemical, wildtype, multiplex bead flow cytometry, dose response (AID 1335;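 active = fitted half-maximal concentration within 10 nM to 100 µM, steepness 0.5 to 2, significant signal drop, low assay interference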); conditions: bead-based flow cytometry, Bodipy-GTP binding to GST-Ras; at 100 µM (top of the series) unless noted
[4] = tested on: Ras-related protein Rab-7a (dog), GTP binding; test: blockers of fluorescent GTP binding to Rab7 – biochemical, wildtype, multiplex bead flow cytometry, dose response (AID 1336; call rule not given here)
[5] = biological target: Ras-related C3 botulinum toxin substrate 1 (Homo sapiens) (UniProt P63000); test: inhibition of wildtype Rac1 nucleotide loading – biochemical, multiplex bead flow cytometry, dose response (AID 1340); conditions: GST-Rac1 beads, Bodipy-FL-GTP binding; at 100 µM (top of the series) unless noted
[6] = biological target: GTPase HRas (Homo sapiens) (UniProt P01112); test: blockade of GTP loading onto mutant Ras – biochemical, activated mutant, multiplex bead flow cytometry, dose response (AID 1341;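 active = dose-response curve with midpoint inside the tested range, moderate steepness, significant amplitude and little compound fluorescence or bead-attachment interference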;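 note: GST-tagged constitutively activated Ras mutant immobilized on beads and multiplexed with other GTPases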)

Chain of Cell division control protein 42 homolog (Homo sapiens) (P60953 whole entry, looked up): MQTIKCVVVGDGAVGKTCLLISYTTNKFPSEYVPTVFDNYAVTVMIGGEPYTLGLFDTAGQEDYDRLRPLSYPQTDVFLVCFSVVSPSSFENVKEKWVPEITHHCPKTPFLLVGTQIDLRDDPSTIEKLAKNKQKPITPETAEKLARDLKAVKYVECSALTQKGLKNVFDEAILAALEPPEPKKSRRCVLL
Chain of GTPase HRas (Homo sapiens) (P01112 whole entry, looked up): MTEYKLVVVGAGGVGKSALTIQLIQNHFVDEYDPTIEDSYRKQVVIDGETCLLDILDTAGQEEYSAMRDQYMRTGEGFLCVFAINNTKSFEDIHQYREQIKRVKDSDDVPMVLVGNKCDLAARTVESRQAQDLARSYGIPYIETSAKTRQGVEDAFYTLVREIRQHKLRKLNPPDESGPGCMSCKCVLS

Compound | outcome [1] | fluorescence, percent of control (lower = inhibition) [2] | GTP binding, percent of control [3] | outcome [4] | GTP binding signal, raw median fluorescence (lower = inhibition) (MCF (arbitrary fluorescence units)) [5] | outcome [6]
COc1ccc(/C=C2\CCCC3C2=NN(C(=O)c2scnc2C)C3c2ccc(OC)c(OC)c2)cc1OC (centres undefined) | inactive | 76.7% | 122% | inactive | 138 | inactive
O=C(CNC(=O)Cc1ccccc1)N=Nc1c(O)n(Cc2ccc3c(c2)OCO3)c2ccccc12 | inactive | 36.1% | 48.5% | inactive | 112 | inactive
CCCCn1c(O)c(/C=C/C=C/C=Nc2ccccc2)sc1=S | inactive | 29.8% | 68.3% | inactive | 216 | inactive
O=c1cc(N2CCc3ccccc3C2)[nH]c(=O)n1-c1ccc(Cl)cc1 | inactive | 43.6% | 92.9% | inactive | 267 | inactive
CCOC(=O)c1ccc(Nc2nc(C(=O)OCC)nc3ccccc23)cc1 | inactive | 66.3% | 128% | inactive | 159 | inactive
Cc1nnc(OC(C)C)c2nn(-c3ccccc3F)c(C)c12 | inactive | 55.1% | 69.3% | inactive | 0 | inactive
Cc1cccc(/C=N/N(CCO)C2=NS(=O)(=O)c3ccccc32)c1 | inactive | 28.3% | 67.6% | inactive | 139 | inactive
CCOc1ccc2ccccc2c1/C=N/n1cncn1 | inactive | 86.7% | 156% | inactive | 179 | inactive
COc1cccc(CNCc2ccc(C(=O)O)s2)c1 | inactive | 61.9% | 84.8% | inactive | 32.9 | inactive
COc1ccc(/C=C2/N=C(SCC(=O)Nc3cc(C)on3)N(c3ccccc3)C2=O)cc1 | inactive | 41.3% | 54.1% | inactive | 177 | inactive
N#Cc1c2nc3ccccc3nc2n2cc(NC(=O)c3ccc(F)cc3)ccc12 | inactive | 49.3% | 64.8% | inactive | 158 | inactive
Cc1ccc2c(c1)c1nnc(SCC(=O)Nc3cccc(Cl)c3C)nc1n2CC(=O)O | inactive | 35.2% | 80.1% | inactive | 245 | inactive
Cc1ccc(-c2cn3cccc(C)c3n2)cc1 | inactive | 35.6% | 86% | inactive | 167 | inactive
Cc1ccc(CSc2ncccc2C(=O)O)cc1 | inactive | 67.9% | 199% | inactive | 284 | inactive
O=C(Nc1nc(-c2ccc(S(=O)(=O)N3CCCC3)cc2)cs1)c1cccs1 | inactive | 83.9% | 135% | inactive | 164 | inactive
CCN1CCN(c2nc3c(c(=O)n(C)c(=O)n3C)n2Cc2cccc3ccccc23)CC1 | inactive | 43.1% | 92.2% | inactive | 314 | inactive
Cc1ccccc1C(=O)Nc1cccc(C(=O)N/N=C/c2cc(Cl)cc([N+](=O)[O-])c2O)c1 | inactive | 25.1% | 74.6% | inactive | 191 | inactive
Cc1ccc2c(c1)c1nnc(SCC(=O)N3CCCc4ccccc43)nc1n2CC(=O)O | inactive | 17.6% | 37.8% | inactive | 96.4 | inactive
COc1ccc2c(C)nc(N/C(N)=N/S(=O)(=O)c3ccc(C)cc3)nc2c1 | inactive | 38.9% | 87.9% | inactive | 272 | inactive
COc1ccc(Nc2ccccc2C(=O)O)cc1 | inactive | 45.2% | 92.5% | inactive | 262 | inactive
Cc1c(C=O)c2ccccn2c1C(=O)c1ccc(Cl)c([N+](=O)[O-])c1 | inactive | 31.5% | 78.3% | inactive | 247 | inactive
COc1cc2[nH]c(=S)nc(NCc3cccs3)c2cc1OC | inactive | 29.5% | 67.6% | inactive | 161 | inactive
CCCNC(=O)Cn1c(=O)/c(=C\c2ccc(-c3ccc([N+](=O)[O-])cc3)o2)s/c1=C\C(=O)C(C)(C)C | inactive | 115% | 126% | inactive | 300 | inactive
Cc1cc2nc(/C(C#N)=C/c3ccncc3)[nH]c2cc1C | inactive | 30.6% | 76.7% | inactive | 245 | inactive
Cc1nnc(N2CCOCC2)c2nn(-c3ccccc3)c(C)c12 | inactive | 58.1% | 71.2% | inactive | 198 | inactive
CCn1cc(C(=O)O)c(=O)c2cc(F)c(N/N=C/c3ccccc3)cc21 | inactive | 45.9% | 58.9% | inactive | 144 | inactive
CC(C)Nc1nnc(SCC(=O)Nc2ccc3c(c2)C(=O)c2ccccc2C3=O)s1 | inactive | 43.2% | 50.9% | inactive | 0 | inactive

Compound | outcome [1] | fluorescence, percent of control (lower = inhibition) [2] | GTP binding, percent of control [3] | outcome [4] | GTP binding signal, raw median fluorescence (lower = inhibition) (MCF (arbitrary fluorescence units)) [5] | outcome [6]
CCOc1cc(/C=C2/SC(=S)NC2=O)ccc1OC(=O)c1ccco1 | inactive | 33.4% | 83.7% | inactive | 208 | inactive
Cc1ccc(Nc2c(F)c(F)c(F)c(F)c2C(=O)O)c(C)c1 | inactive | 92.8% | 109% | inactive | 75.2 | inactive
COc1ccccc1-n1cc([C@@H]2C[C@H]3CN(c4ccccc4)C(=O)[C@]34CCCN24)cn1 | inactive | 71.8% | 119% | inactive | 293 | inactive
CCOc1cc(C2c3c(-c4ccccc4)n[nH]c3C(=O)N2c2ccc(C(=O)O)cc2)ccc1O (centres undefined) | inactive | 29% | 79.3% | inactive | 95.9 | inactive
S=c1[nH]nc(-c2ccc3ccccc3n2)n1-c1ccccc1Cl | inactive | 45.1% | 60.2% | inactive | 165 | inactive
Cc1ccc(Cc2cnc(NC(=O)/C(C#N)=C/c3ccc(-c4ccc([N+](=O)[O-])cc4)o3)s2)cc1 | inactive | 28.5% | 75.1% | inactive | 223 | inactive
O=C(O)c1ccc(Nc2nc(-c3cccnc3)nc3ccccc23)cc1 | inactive | 27.9% | 66.3% | inactive | 142 | inactive
O=C(O)c1c(C(F)(F)F)ccnc1NCc1ccccc1 | inactive | 61.8% | 224% | inactive | 57.2 | inactive
CSc1nc(Cc2ccccc2)cc(=O)[nH]1 | inactive | 36.3% | 80.4% | inactive | 273 | inactive
CSc1nnc(-c2cc(Br)ccc2N=Cc2c(C)[nH]n(-c3ccccc3)c2=O)c(=O)[nH]1 | inactive | 24.2% | 67.4% | inactive | 183 | inactive
O=C(C#Cc1ccccc1F)c1ccc([N+](=O)[O-])cc1 | inactive | 49.8% | 179% | inactive | 104 | inactive
Cc1ccc(S(=O)(=O)N2CC3(C)CN(S(=O)(=O)c4ccc(C)cc4)CC(C)(C2)C3O)cc1 (centres undefined) | inactive | 50% | 61.9% | inactive | 204 | inactive
CC(Sc1nnc(NC2CCCCC2)s1)C(=O)Nc1ccc2c(c1)C(=O)c1ccccc1C2=O (centres undefined) | inactive | 49.1% | 61.4% | inactive | 161 | inactive
Cc1ccc(S(=O)(=O)N(C)C)cc1NC(=O)COC(=O)c1ccc(Cl)cc1 | inactive | 39.2% | 86% | inactive | 265 | inactive
Cc1ccc(-n2c3nc(=O)[nH]c(=O)c-3cc3cc([N+](=O)[O-])ccc32)cc1 | inactive | 34.4% | 71% | inactive | 103 | inactive
COc1ccc(Cn2c(O)c(/C=N/NC(=O)c3cccnc3)c3ccccc3c2=O)cc1 | inactive | 17.2% | 68.9% | inactive | 63.7 | inactive
O=C(O)c1cc([N+](=O)[O-])ccc1NCc1ccccc1 | inactive | 121% | 149% | inactive | 105 | inactive
COC(=O)c1cn(CCOc2ccccc2)c2ccccc12 | inactive | 34.2% | 83% | inactive | 225 | inactive
COc1cc(/C=C(\C#N)c2nc3ccc(C)cc3[nH]2)cc([N+](=O)[O-])c1O | inactive | 25.3% | 61.6% | inactive | 151 | inactive
NC(=S)N=Nc1c(O)[nH]c2c(Br)cc(Br)cc12 | inactive | 32.3% | 73% | inactive | 198 | inactive
CN1CCN(S(=O)(=O)c2cccc(C(=O)Nc3sc4c(c3C(N)=O)CCCC4)c2)CC1 | inactive | 43.6% | 57.3% | inactive | 150 | inactive
Cc1ccc(NC(=O)CN2C(=O)S/C(=C\c3ccc(-c4cccc(C(=O)O)c4C)o3)C2=O)cc1C | inactive | 107% | 149% | inactive | 265 | inactive
O=C(O)c1ccc(CNCc2ccc(F)cc2)cc1 | inactive | 43.1% | 87.8% | inactive | 260 | inactive
COc1ccc(Nc2nc(-c3c(C)nc4ncccn34)cs2)cc1 | inactive | 29% | 66% | inactive | 140 | inactive
O=C(OCCN1CCCCC1)c1cc2ccccc2o1 | inactive | 34.8% | 79.9% | inactive | 271 | inactive
CN(/N=C/c1cccnc1)C1=NS(=O)(=O)c2ccccc21 | inactive | 36.2% | 50.7% | inactive | 137 | inactive
O=C(c1n[nH]c(=O)c2ccccc12)N1CCN(C2c3ccccc3-c3ccccc32)CC1 | inactive | 87% | 156% | inactive | 175 | inactive
